# Experimental data from the supplement of paper PMC8728848.
# About 410 targets per protein were measured; listed, in parts, are those with the strongest signals and a random draw of the rest.
# B1: mCC1-Hexahis-Precomplexed (Mus musculus), P31809 (protein)
# chain: MELASAHLHKGQVPWGGLLLTASLLASWSPATTAEVTIEAVPPQVAEDNNVLLLVHNLPLALGAFAWYKGNTTAIDKEIARFVPNSNMNFTGQAYSGREIIYSNGSLLFQMITMKDMGVYTLDMTDENYRRTQATVRFHVHPILLKPNITSNNSNPVEGDDSVSLTCDSYTDPDNINYLWSRNGESLSEGDRLKLSEGNRTLTLLNVTRNDTGPYVCETRNPVSVNRSDPFSLNIIYGPDTPIISPSDIYLHPGSNLNLSCHAASNPPAQYFWLINEKPHASSQELFIPNITTNNSGTYTCFVNNSVTGLSRTTVKNITVLEPVTQPFLQVTNTTVKELDSVTLTCLSNDIGANIQWLFNSQSLQLTERMTLSQNNSILRIDPIKREDAGEYQCEISNPVSVRRSNSIKLDIIFDPTQGGLSDGHHHHHH
# Columns and labels:
# Assay in all cases: glycan array binding signal (z-score within array); higher = stronger binding
# Conditions in all cases: glycan notation: IUPAC condensed, linker removed
# [1] = target: Fuc(a1-2)Gal(b1-4)GlcNAc(b1-3)[Fuc(a1-3)[Gal(b1-4)]GlcNAc(b1-6)]Gal(b1-4)Glc
# In short: (§1)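 Glycan array data were curated from 3228 arrays in the Consortium for Functional Glycomics database and kept only where the protein sequence was available. Glycan names were converted to IUPAC-condensed notation, and columns mapping to the same glycan were averaged. The binding signal is a within-array Z-score, averaged across arrays of the same protein sequence at different concentrations or buffers and across linkers. Negative Z-scores can be read as non-binding.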
# [2] = target: Fuc(a1-2)Gal(b1-4)[Fuc(a1-3)]GlcNAc(b1-3)Gal(b1-4)[Fuc(a1-3)]GlcNAc(b1-3)Gal(b1-4)[Fuc(a1-3)]GlcNAc
# In short: as §1
# [3] = target: Fuc(a1-2)[Gal(a1-3)]Gal(b1-3)GlcNAc(b1-6)GalNAc
# In short: as §1
# [4] = target: Fuc(a1-2)[GalNAc(a1-3)]Gal(b1-4)[Fuc(a1-3)]GlcNAc
# In short: as §1
# [5] = target: Fuc(a1-3)[Gal(b1-4)]GlcNAc(b1-6)GalNAc
# In short: as §1
# [6] = target: Fuc(a1-3)[GalNAc(b1-4)]GlcNAc6S
# In short: as §1
# [7] = target: Gal(a1-3)Gal(b1-3)GlcNAc(b1-2)Man(a1-3)[Gal(a1-3)Gal(b1-3)GlcNAc(b1-2)Man(a1-6)]Man(b1-4)GlcNAc(b1-4)GlcNAc
# In short: as §1
# Gal(a1-4)Gal(b1-4)GlcNAc = target: Gal(a1-4)Gal(b1-4)GlcNAc
# In short: as §1
# [8] = target: Gal(b1-3)GalNAc(a1-3)[Fuc(a1-2)]Gal(b1-4)GlcNAc
# In short: as §1
# [9] = target: Gal(b1-3)GlcNAc(b1-2)[Gal(b1-3)GlcNAc(b1-6)]Man(a1-6)[Gal(b1-3)GlcNAc(b1-2)Man(a1-3)]Man(b1-4)GlcNAc(b1-4)GlcNAc
# In short: as §1
# [10] = target: Gal(b1-3)[Fuc(a1-4)]GlcNAc(b1-3)Gal(b1-4)[Fuc(a1-3)]GlcNAc
# In short: as §1
# [11] = target: Gal(b1-4)GlcNAc(b1-2)[Gal(b1-4)GlcNAc(b1-4)]Man(a1-3)[Gal(b1-4)GlcNAc(b1-2)[Gal(b1-4)GlcNAc(b1-6)]Man(a1-6)]Man(b1-4)GlcNAc(b1-4)GlcNAc
# In short: as §1
# [12] = target: Gal(b1-4)GlcNAc(b1-3)Gal(b1-3)GalNAc
# In short: as §1
# [13] = target: Gal(b1-4)GlcNAc(b1-3)Gal(b1-4)GlcNAc(b1-2)Man(a1-3)[Gal(b1-4)GlcNAc(b1-3)Gal(b1-4)GlcNAc(b1-2)Man(a1-6)]Man(b1-4)GlcNAc(b1-4)GlcNAc
# In short: as §1
# [14] = target: Gal(b1-4)GlcNAc(b1-3)Gal(b1-4)GlcNAc(b1-3)Gal(b1-4)GlcNAc(b1-2)Man(a1-3)[Gal(b1-4)GlcNAc(b1-3)Gal(b1-4)GlcNAc(b1-3)Gal(b1-4)GlcNAc(b1-2)Man(a1-6)]Man(b1-4)GlcNAc(b1-4)GlcNAc
# In short: as §1
# [15] = target: Gal(b1-4)GlcNAc(b1-3)Gal(b1-4)GlcNAc(b1-3)GalNAc
# In short: as §1
# [16] = target: Gal(b1-4)GlcNAc(b1-3)Gal(b1-4)GlcNAc(b1-3)[Gal(b1-4)GlcNAc(b1-3)Gal(b1-4)GlcNAc(b1-6)]GalNAc
# In short: as §1
# [17] = target: Gal(b1-4)GlcNAc(b1-3)Gal(b1-4)GlcNAc(b1-6)[Gal(b1-3)]GalNAc
# In short: as §1
# Gal3S(b1-4)Glc = target: Gal3S(b1-4)Glc
# In short: as §1
# [18] = target: Gal3S(b1-4)[Fuc(a1-3)]Glc6S
# In short: as §1
# GalNAc(b1-4)GlcNAc6S = target: GalNAc(b1-4)GlcNAc6S
# In short: as §1
# GalNAc3S(b1-4)GlcNAc3S = target: GalNAc3S(b1-4)GlcNAc3S
# In short: as §1
# GlcA(b1-6)Gal = target: GlcA(b1-6)Gal
# In short: as §1
# [19] = target: GlcA3S(b1-3)Gal(b1-4)GlcNAc(b1-3)Gal(b1-4)Glc
# In short: as §1
# GlcNAc(b1-3)Gal(b1-4)Glc = target: GlcNAc(b1-3)Gal(b1-4)Glc
# In short: as §1
# [20] = target: GlcNAc(b1-3)Gal(b1-4)GlcNAc
# In short: as §1
# [21] = target: GlcNAc(b1-3)Gal(b1-4)GlcNAc(b1-2)Man(a1-3)[GlcNAc(b1-3)Gal(b1-4)GlcNAc(b1-2)Man(a1-6)]Man(b1-4)GlcNAc(b1-4)GlcNAc
# In short: as §1
# [22] = target: Kdn(a2-3)Gal(b1-4)[Fuc(a1-3)]GlcNAc
# In short: as §1
# Man(a1-2)Man(a1-3)Man = target: Man(a1-2)Man(a1-3)Man
# In short: as §1
# [23] = target: Man(a1-3)[Man(a1-6)]Man(a1-6)[Man(a1-2)Man(a1-3)]Man(b1-4)GlcNAc(b1-4)GlcNAc
# In short: as §1
# [24] = target: Man(a1-3)[Man(a1-6)]Man(a1-6)[Man(a1-3)]Man(b1-4)GlcNAc(b1-4)GlcNAc
# In short: as §1
# [25] = target: Neu5Ac(a2-3)Gal(b1-4)GlcNAc(b1-2)[Neu5Ac(a2-3)Gal(b1-4)GlcNAc(b1-6)]Man(a1-6)[Neu5Ac(a2-3)Gal(b1-4)GlcNAc(b1-2)Man(a1-3)][GlcNAc(b1-4)]Man(b1-4)GlcNAc(b1-4)GlcNAc
# In short: as §1
# [26] = target: Neu5Ac(a2-3)Gal(b1-4)GlcNAc(b1-3)Gal(b1-4)GlcNAc(b1-2)Man(a1-3)[Neu5Ac(a2-3)Gal(b1-4)GlcNAc(b1-3)Gal(b1-4)GlcNAc(b1-2)Man(a1-6)]Man(b1-4)GlcNAc(b1-4)GlcNAc
# In short: as §1
# [27] = target: Neu5Ac(a2-3)Gal(b1-4)GlcNAc(b1-3)Gal(b1-4)GlcNAc(b1-3)Gal(b1-4)GlcNAc(b1-2)Man(a1-3)[Neu5Ac(a2-3)Gal(b1-4)GlcNAc(b1-3)Gal(b1-4)GlcNAc(b1-3)Gal(b1-4)GlcNAc(b1-2)Man(a1-6)]GalNAc
# In short: as §1
# [28] = target: Neu5Ac(a2-3)Gal(b1-4)GlcNAc(b1-3)Gal(b1-4)GlcNAc(b1-3)GalNAc
# In short: as §1
# [29] = target: Neu5Ac(a2-3)[GalNAc(b1-4)]Gal(b1-4)GlcNAc(b1-3)GalNAc
# In short: as §1
# [30] = target: Neu5Ac(a2-6)Gal(b1-4)GlcNAc(b1-3)Gal(b1-4)GlcNAc(b1-3)Gal(b1-4)GlcNAc(b1-2)Man(a1-3)[Neu5Ac(a2-6)Gal(b1-4)GlcNAc(b1-3)Gal(b1-4)GlcNAc(b1-3)Gal(b1-4)GlcNAc(b1-2)Man(a1-6)]GalNAc
# In short: as §1
# [31] = target: Neu5Ac(a2-6)Gal(b1-4)GlcNAc(b1-3)Gal(b1-4)GlcNAc(b1-3)[Neu5Ac(a2-6)Gal(b1-4)GlcNAc(b1-3)Gal(b1-4)GlcNAc(b1-6)]GalNAc
# In short: as §1
# [32] = target: Neu5Ac(a2-6)Gal(b1-4)GlcNAc(b1-3)Gal(b1-4)[Fuc(a1-3)]GlcNAc(b1-3)Gal(b1-4)[Fuc(a1-3)]GlcNAc
# In short: as §1
# Neu5Ac(a2-6)GalNAc = target: Neu5Ac(a2-6)GalNAc
# In short: as §1
binder,measurement,setting,value
B1,glycan array binding signal (z-score),[1],-0.163
same,glycan array binding signal (z-score),[2],-0.097
same,glycan array binding signal (z-score),[3],-0.18
same,glycan array binding signal (z-score),[4],0.277
same,glycan array binding signal (z-score),[5],-0.024
same,glycan array binding signal (z-score),[6],-0.231
same,glycan array binding signal (z-score),[7],-0.189
same,glycan array binding signal (z-score),Gal(a1-4)Gal(b1-4)GlcNAc,-0.227
same,glycan array binding signal (z-score),[8],-0.191
same,glycan array binding signal (z-score),[9],-0.273
same,glycan array binding signal (z-score),[10],-0.217
same,glycan array binding signal (z-score),[11],-0.217
same,glycan array binding signal (z-score),[12],-0.158
same,glycan array binding signal (z-score),[13],3.85
same,glycan array binding signal (z-score),[14],4.96
same,glycan array binding signal (z-score),[15],6.28
same,glycan array binding signal (z-score),[16],4.46
same,glycan array binding signal (z-score),[17],5.01
same,glycan array binding signal (z-score),Gal3S(b1-4)Glc,-0.25
same,glycan array binding signal (z-score),[18],-0.049
same,glycan array binding signal (z-score),GalNAc(b1-4)GlcNAc6S,-0.282
same,glycan array binding signal (z-score),GalNAc3S(b1-4)GlcNAc3S,-0.065
same,glycan array binding signal (z-score),GlcA(b1-6)Gal,-0.12
same,glycan array binding signal (z-score),[19],-0.235
same,glycan array binding signal (z-score),GlcNAc(b1-3)Gal(b1-4)Glc,-0.227
same,glycan array binding signal (z-score),[20],-0.246
same,glycan array binding signal (z-score),[21],-0.184
same,glycan array binding signal (z-score),[22],-0.169
same,glycan array binding signal (z-score),Man(a1-2)Man(a1-3)Man,-0.152
same,glycan array binding signal (z-score),[23],4.18
same,glycan array binding signal (z-score),[24],-0.197
same,glycan array binding signal (z-score),[25],-0.045
same,glycan array binding signal (z-score),[26],7.65
same,glycan array binding signal (z-score),[27],7.6
same,glycan array binding signal (z-score),[28],-0.119
same,glycan array binding signal (z-score),[29],3.55
same,glycan array binding signal (z-score),[30],4.99
same,glycan array binding signal (z-score),[31],9.54
same,glycan array binding signal (z-score),[32],-0.116
same,glycan array binding signal (z-score),Neu5Ac(a2-6)GalNAc,-0.234
